# Laboratory results reported in PubChem BioAssay (EPA / NIEHS).
# “And” between values parts separate entries of the source, which are not always exact repeats. Equal entries are not always repeated. Results filed as inconclusive are left out. Some compounds were tested as several samples or in several runs, with calls that do not always agree. The source made the active and inactive calls. Rule for the calls, unless noted: active = hit-call score of the fitted dose curve at least 0.9, where 1 is the maximum; inconclusive = response in the unintended direction; inactive = score below 0.9.
# Assays:
# [1] = TOX21_p53_BLA_p2_viability: Viability Assessment in the Tox21 HCT-116 p53 Agonism Beta-lactamase Assay, Phase 2 (AID 2283591);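 note: compound exposure lasted 16 h at 37 °C; actives lower the ATP signal meaning cytotoxicity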
# Summary of the method: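 HCT116 p53-bla cells, 4000/well, dosed after 5 h plating (217-fold dilution of DMSO stocks) and incubated 16 h at 37C. Viability taken as cellular ATP by CellTiter-Glo luminescence after 30 min RT; signal loss marks cytotoxicity.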
# [2] = target: Cellular tumor antigen p53 (Homo sapiens) (UniProt P04637); test: TOX21_p53_BLA_p2_ratio: Tox21 HCT-116 p53 Agonism Beta-lactamase Assay, Ratio, Phase 2 (AID 2283592)
# Summary of the method: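 Plated HCT116 p53-bla cells (4000/well) received compound after 5 h, then 16 h at 37C/5% CO2. CCF4-AM added, 2 h RT. Ratio of 460 to 530 nm emission taken as the p53 reporter signal.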
# [3] = TOX21_p53_BLA_p3_viability: Viability Assessment in the Tox21 HCT-116 p53 Agonism Beta-lactamase Assay, Phase 3 (AID 2283593);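 note: cells exposed to compound for 16 h before reading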
# Summary of the method: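 HCT116 cells, 4000/well, dosed 5 h after plating by pin transfer (217-fold dilution from DMSO stock) and incubated 16 h at 37C, 5% CO2. Viability read as ATP luminescence with CellTiter-Glo after 30 min at room temperature.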
# [4] = target: Cellular tumor antigen p53 (Homo sapiens) (UniProt P04637); test: TOX21_p53_BLA_p3_ratio: Tox21 HCT-116 p53 Agonism Beta-lactamase Assay, Ratio, Phase 3 (AID 2283596)
# Summary of the method: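 Cells were seeded at 4000/well, rested 5 h at 37C, then dosed with DMSO compound solutions (217-fold dilution) for 16 h. CCF4-AM substrate was loaded for 2 h at room temperature, and the 460/530 nm emission ratio was fitted for gain of signal versus DMSO.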
# [5] = TOX21_p53_BLA_p4_viability: Viability Assessment in the Tox21 HCT-116 p53 Agonism Beta-lactamase Assay, Phase 4 (AID 2283597);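 note: hits lower the luminescence signal meaning cytotoxicity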
# Summary of the method: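 Readout: ATP luminescence (CellTiter-Glo), measured 30 min after reagent addition at RT. The reagent followed a 2 h CCF4-AM incubation, and the cells had been exposed to compound for 16 h at 37C.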
# [6] = target: Cellular tumor antigen p53 (Homo sapiens) (UniProt P04637); test: TOX21_p53_BLA_p5_ratio: Tox21 HCT-116 p53 Agonism Beta-lactamase Assay, Ratio, Phase 5 (AID 2283599)
# Summary of the method: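 HCT-116 p53-bla cells (4000/well) plated 5 h, dosed with compound (217-fold DMSO dilution) for 16 h at 37 C; CCF4-AM substrate 2 h at room temperature. Activity is the 460/530 nm emission ratio (405 nm excitation), fitted in gain-of-signal direction versus DMSO.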
# [7] = TOX21_p53_BLA_p5_viability: Viability Assessment in the Tox21 HCT-116 p53 Agonism Beta-lactamase Assay, Phase 5 (AID 2283600)
# Summary of the method: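 Workflow: seed 4000 cells per well, wait 5 h, add compounds (DMSO, 217-fold dilution), incubate 16 h, load CCF4-AM 2 h, add CellTiter-Glo, read luminescence after 30 min.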
# [8] = target: Cellular tumor antigen p53 (Homo sapiens) (UniProt P04637); test: TOX21_p53_BLA_p4_ratio: Tox21 HCT-116 p53 Agonism Beta-lactamase Assay, Ratio, Phase 4 (AID 2283601)
# Summary of the method: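 HCT-116 p53 beta-lactamase reporter cells (4000/well) preincubated 5 h, then compound (217-fold dilution of DMSO stock) for 16 h at 37C. CCF4-AM substrate added 2 h at room temperature; 460/530 nm emission ratio fitted upward versus DMSO.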
# [9] = CCTE_Shafer_MEA_acute_spike_number: CCTE's Neural Acute Assay for Total Number of Spikes, Shafer Lab (AID 2284008; active = hit-call score of the fitted dose curve at least 0.9, where 1 is the maximum; inactive = score below 0.9;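 note: curve fitted for decrease in spike count so AC50 reflects inhibitors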)
# Summary of the method: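 Read-out is the total spike count over 40 min, expressed as percent change from each well's own pre-treatment baseline and fitted in the loss direction against DMSO. Rat cortical neurons were exposed at 0.03-40 uM on DIV 13 or 15.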
# [10] = CCTE_Shafer_MEA_acute_firing_rate_mean: CCTE's Neural Acute Assay for Mean Firing Rate, Shafer Lab (AID 2284009; active = hit-call score of the fitted dose curve at least 0.9, where 1 is the maximum; inactive = score below 0.9;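 note: analyzed for loss of signal so actives lower firing rate relative to DMSO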)
# Summary of the method: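 Rat cortical neuron cultures matured to DIV 13 or 15, equilibrated 20 min at 37 C, then recorded 40 min for baseline. Compound (0.03-40 uM) added and a further 40 min recorded; percent change in mean firing rate calculated per well.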
# [11] = CCTE_Harrill_HTTr_Viability_MCF7: CCTE's 6-hour Cell Viability Assessment for the High-Throughput Transcriptomics (HTTr) Platform, in MCF-7 cells cultured in DMEM + 10% fetal bovine serum, Harrill Lab (AID 2284010; active = hit-call score of the fitted dose curve at least 0.9, where 1 is the maximum; inactive = score below 0.9)
# Summary of the method: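 Eight-point concentration series, six-hour exposure. Propidium iodide exclusion imaged to assess membrane integrity as a cytotoxicity readout; bidirectional fitting was done with DMSO as negative control and activity baseline.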
# [12] = CCTE_Harrill_HTTr_Apoptosis_MCF7: CCTE's 6-hour Apoptosis Assessment for the High-Throughput Transcriptomics (HTTr) Platform, in MCF-7 cells cultured in DMEM + 10% fetal bovine serum, Harrill Lab (AID 2284011; active = hit-call score of the fitted dose curve at least 0.9, where 1 is the maximum; inactive = score below 0.9)
# Summary of the method: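 MCF-7 (DMEM + 10% FBS), 384-well; 8-pt dilution series, 6 h chemical exposure; caspase-3/7 activation via CellEvent Caspase 3/7 Green, HCI; bidirectional fit vs DMSO.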
# [13] = CCTE_Harrill_HTTr_CellCount_MCF7: CCTE's Cell Proliferation Assessment for the High-Throughput Transcriptomics (HTTr) Platform, Harrill Lab (AID 2284012);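 note: count of Hoechst-stained nuclei per well by high-content imaging in MCF-7 cells; cells exposed to compound for six hours; intended direction is loss of nuclei count meaning fewer cells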
# Summary of the method: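 For this full-screen endpoint, MCF-7 cultures received eight compound dilutions for six hours. Well nuclei counts from Hoechst imaging were analyzed relative to DMSO.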
# [14] = CCTE_Shafer_MEA_acute_burst_duration_mean: CCTE's Neural Acute Assay for Mean Burst Duration, Shafer Lab (AID 2284014; active = hit-call score of the fitted dose curve at least 0.9, where 1 is the maximum; inactive = score below 0.9;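 note: hits are decreases in mean burst duration relative to DMSO controls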)
# Summary of the method: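 Rat cortical cultures, DIV 13/15; 40 min baseline, then 40 min with compound (0.03-40 uM), 37 C. Spikes: 300-5000 Hz band-pass, 8x rms threshold. Read-out: % change in mean single-electrode burst duration, DMSO-referenced, loss direction.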
# Cellular tumor antigen p53 (Homo sapiens), sequence (P04637 whole entry, looked up): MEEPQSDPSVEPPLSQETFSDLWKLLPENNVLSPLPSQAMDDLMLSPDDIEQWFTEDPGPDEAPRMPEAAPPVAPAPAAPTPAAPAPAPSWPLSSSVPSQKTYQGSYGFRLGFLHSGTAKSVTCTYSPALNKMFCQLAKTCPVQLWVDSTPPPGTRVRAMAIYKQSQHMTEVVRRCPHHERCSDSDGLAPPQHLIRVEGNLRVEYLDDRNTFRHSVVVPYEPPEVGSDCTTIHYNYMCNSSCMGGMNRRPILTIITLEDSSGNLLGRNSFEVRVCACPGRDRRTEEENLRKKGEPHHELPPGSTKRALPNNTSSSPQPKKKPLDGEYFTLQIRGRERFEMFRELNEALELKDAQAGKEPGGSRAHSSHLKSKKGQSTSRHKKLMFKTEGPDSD
compound,measurement,setting,value
CNCCC(Oc1ccc(C(F)(F)F)cc1)c1ccccc1 (configuration not stated),AC50,[1],68.1 µM (active)
same,outcome,[1],inactive
same,outcome,[2],inactive
same,AC50,[3],74 µM (active)
same,outcome,[3],inactive
same,outcome,[4],inactive
same,AC50,[5],67.3 µM (active) and 33.8 µM (active)
same,outcome,[6],inactive
same,AC50,[7],73.2 µM (active)
same,outcome,[7],inactive
same,outcome,[8],inactive
same,AC50,[9],0.877 µM (active)
same,AC50,[10],0.877 µM (active)
same,AC50,[11],75.8 µM (active)
same,AC50,[12],69.4 µM (active)
same,outcome,[13],inactive
same,outcome,[14],inactive
